# Screening results: PubChem BioAssay, National Center for Advancing Translational Sciences (NCATS)
# Hits are enriched below; roughly 11% of the tested compounds scored in any of these assays.
# AMA1-RON2 inh = qHTS for Inhibitors of AMA1-RON; Towards Development of Antimalarial Drug Lead: Primary Screen | Potency, µM (doses to about 58.2 µM), without a hit: at the top dose activity change, negative = inhibition, actives largely listed as inhibitors | Plasmodium falciparum AMA1 (3D7) - RON2 peptide interaction | AlphaScreen AMA1-biotinylated RON2 peptide binding | 0.2% of 360,000 active | AID 720542, 2013;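 further: 0% = vehicle wells and -100% = peptide control; nearly all actives have a fitted effect of over 45% in size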
#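 AMA1 (3D7) with his tag at 25 nM final met compounds first, then biotinylated RON2 peptide at 25 nM; detection used donor plus acceptor beads, 10 µg/mL apiece, read by AlphaScreen after 30 min at room temperature.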
# Sm TGR block = qHTS Assay for the Inhibitors of Schistosoma Mansoni Peroxiredoxins; 3% of 360,000 active; AID 485364, 2010; Schistosoma mansoni thioredoxin glutathione reductase (TGR), Q962Y6; purified TGR, DTNB reduction, TNB absorbance 405 nm; Potency, µM (doses to about 114 µM), inactives show top-dose activity change, negative = inhibition, hits mostly inhibitors; further: on the % scale 0 is the no-effect control and ±100 the full control effect; nearly all actives have a fitted effect of over 60% in size
#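 Kinetic colorimetric format: TGR-catalysed, NADPH-driven DTNB reduction monitored via TNB absorbance. Enzyme dispensed at 20 nM; compound exposure 15 min at room temperature before reaction start.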
# Pf growth 48h = Primary qHTS for delayed death inhibitors of the malarial parasite plastid, 48 hour incubation. Potency, µM (highest dose often 28.7 µM), for inactives: at the top dose activity change, negative = inhibition, usual class: inhibitors. 5.9% of 310,000 active. AID 504832, 2011. P. falciparum luciferase growth in erythrocytes, 48 h; further: on the % scale 0 is the no-effect control and ±100 the full control effect
#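 Here the parasites carry a stable luciferase gene and grow inside erythrocytes in Albumax-based RPMI medium with compound for one erythrocytic cycle. Activity is scored as loss of luminescent signal.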
# Pf growth 96h = Primary qHTS for delayed death inhibitors of the malarial parasite plastid, 96 hour incubation. P. falciparum luciferase reporter growth, 96 h. Potency, µM (series often up to 28.7 µM), for inactives: top-dose activity change, negative = inhibition, most hits filed as inhibitors. 6.9% of 320,000 active. AID 504834, 2011; further: on the % scale 0 is the no-effect control and ±100 the full control effect
#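 Two-generation exposure (96 h) targets delayed-death phenotype. Reporter parasites carrying integrated firefly luciferase, in red cells at 2% hematocrit and 0.05% parasitemia final, kept at 37 C, 5% CO2; luminescence loss indicates inhibition.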
# NS1 function inh = qHTS Assay for Inhibitors of Influenza NS1 Protein Function | Potency, µM (highest dose often 46.1 µM), for the others: top-dose activity, positive = more growth | 0.4% of 270,000 active; calls by dose curve; further: actives are rising curves; nearly all actives have a fitted effect of over 50% in size
#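 S. cerevisiae expressing influenza A NS1, grown in glucose, washed, then diluted 1:100 into pH 6.0 -URA galactose medium with 23 nl compound. Growth recovery read as OD600; NS1-free strain serves as control.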
# * = called active by the depositor; ? = inconclusive; · = no result given; [ ] = another dose, or the depositor's remark. Unless noted, the call rests on the fitted dose curve; in most records, active means well fitted curve in the direction sought with a large enough effect; inconclusive means small, poorly fitted or top-dose-only effect, or another doubt; inactive means no such curve, though single readings can be large; an effect the other way counts as inactive or inconclusive. Potency means the concentration at half of the fitted maximal effect.
SMILES,AMA1-RON2 inh,Sm TGR block,Pf growth 48h,Pf growth 96h,NS1 function inh
Cc1onc(-c2ccccc2Cl)c1C(=O)Nc1ccccc1N1CCOCC1,-1.2%,-1.2%,·,?,-1.2%
CCc1cc(C(=O)Nc2nc(-c3ccccn3)cs2)sc1C,24.5%,-16.5%,4.15µM*,?,·
CC(OC(=O)CN1C(=O)NC2(CCCCC2C)C1=O)c1ccccc1 (stereo not given),-9.6%,-6.9%,?,4.4%,·
CC1CC2CCCC(O)=C2C(=O)O1 (stereo not given),1.7%,·,·,·,·
CCOC(=O)C1=C[C@@H](C2CCCC2)N(S(=O)(=O)c2ccc([N+](=O)[O-])cc2)[C@H]1c1ccccc1,-22.8%,·,·,·,·
COc1cc(C(=O)NCCCN2CCCC2=O)cc(Br)c1OCc1ccccc1,6.3%,-15.0%,9.28µM*,?,·
O=C(c1cccs1)N(Cc1ccco1)c1nc(-c2ccc(F)cc2)cs1,0.0%,0.3%,13.1µM*,-11.5%,10.1%
COc1ccccc1CNc1nc2c(S(=O)(=O)c3ccc(C)c(C)c3)nnn2c2ccc(Cl)cc12,·,-1.8%,·,·,·
COc1cccc(-c2cnc(C(O)c3ccc(C)c(F)c3)[nH]2)c1 (stereo not given),-25.2%,·,·,·,·
CCOC(=O)/C(C#N)=C1\Nc2ccccc2N=C1N(CC(C)C)CC(C)C,-14.4%,0.3%,2.33µM*,19.3%,14.1%
O=C(NNC(=O)c1ccc(NC(=O)c2ccccc2)cc1)c1ccc(F)cc1,-13.4%,-18.9%,-18.1%,-44.2%,9.9%
O=C(CCCCCBr)N1CCC(CC2CC(c3ccc(Cl)cc3)=NO2)(C(=O)NCC2CCCCC2)CC1 (stereo not given),9.1%,6.8%,?,3.29µM*,10.8%
CCN(CC)c1ccc(NC(=O)CN(C)Cc2cccs2)cc1,12.6µM*,-25.4%,?,0.0%,-11.2%
COc1ccc(S(=O)(=O)N2CCCCC2)cc1NC(=O)CSc1ncnc2ccccc12,-2.4%,1.8%,11.7µM*,2.33µM*,19.3%
CC1CCCCN1CC(O)COc1ccc(OCC(O)CN2CCCCC2C)cc1 (stereo not given),2.2%,-25.4%,?,149.6%,2.1%
CCn1c(=O)c2sccc2n2c(CCCC(=O)N3CCN(c4cc(Cl)ccc4C)CC3)nnc12,·,4.8%,·,·,·
CCOc1ccc(/C(O)=C2/C(=O)C(=O)N(c3ncccn3)C2c2ccc(C)cc2)cc1 (stereo not given),10.4%,-6.8%,1.7%,36.2%,4.4%
O=C(CSc1nc2ccc(Cl)cc2[nH]1)c1ccc2c(c1)OCO2,?,21.6%,11.7µM*,13.1µM*,-49.6%
CC(=O)N1C(C(=O)O)Cc2c([nH]c3ccccc23)C1(C)C (stereo not given),-7.4%,-2.8%,?,-6.2%,28.8%
Cc1ccc(S(=O)(=O)Cc2ccc(C(=O)N3CCCC3)o2)cc1,-0.3%,44.7µM*,·,-23.4%,8.2%
O=C(/C=C/c1ccco1)NCCc1ccc(F)cc1,1.4%,7.08µM*,-12.7%,-8.8%,2.0%
Cc1ccc(C)n1-c1ccc(C(=O)O)cc1,·,17.8µM*,·,-15.1%,17.9%
Cc1sc2ncnc(Sc3ccccc3C(=O)Nc3ccc(Br)cc3)c2c1C,-8.2%,0.3%,9.28µM*,6.57µM*,?
O=C(c1cnn2c(C(F)F)cc(-c3ccccc3)nc12)N1CCCCC1c1cccnc1 (stereo not given),5.0%,23.9%,1.65µM*,?,-4.3%
O=C(N/C(=C\c1cccs1)C(=O)N1CCCCCC1)c1ccccc1,-3.8%,11.3%,?,9.28µM*,-2.2%
SMILES,AMA1-RON2 inh,Sm TGR block,Pf growth 48h,Pf growth 96h,NS1 function inh
Cc1cc2oc(=O)cc(CN3CCOCC3)c2cc1O,2.5%,-3.3%,18.4%,22.1%,1.1%
CN1/C(=C/C2CC(=O)NC2=O)C(C)(C)c2ccccc21 (stereo not given),0.9%,44.7µM*,·,14.3%,-69.8%
COc1ccccc1NS(=O)(=O)c1ccc(C)c(C(=O)NC2=NCCS2)c1,18.6%,-9.2%,?,?,·
CCN(CC(=O)Nc1ccc(NC(C)=O)cc1)C(=O)c1cc(CN2C(=O)c3ccccc3C2=O)ccc1OC,10.6%,2.6%,-1.0%,13.5%,·
CCC1CCCCN1C(=O)CSc1nc2c([nH]c3ccccc32)c(=O)n1C (stereo not given),-1.5%,4.7%,9.28µM*,-0.7%,-15.6%
COc1ccc(CCNC(=O)CCc2c(C)nc3cc(-c4ccccc4OC)nn3c2C)c(OC)c1,·,6.5%,·,·,·
CCN(CC)C(=O)CSc1nc2cc3c(cc2c(=O)n1CCCC(=O)NCc1ccc(OC)cc1)OCO3,5.9%,4.7%,-28.4%,-13.1%,·
COC(=O)c1ccccc1NC(=O)C1CC(c2ccc(F)cc2)=NO1 (stereo not given),5.2%,?,28.0%,10.4µM*,-8.2%
COC(=O)c1cc(S(=O)(=O)N2CCN(c3ccc(F)cc3)CC2)cn1C,4.5%,-7.0%,29.0%,9.28µM*,2.6%
CCS(=O)(=O)CCSc1nc2ccccc2o1,0.8%,-11.3%,1.9%,64.3%,10.1%
N[C@@H](CC1=CS(=O)(=O)c2ccc(Cl)cc21)C(=O)O,·,·,·,·,7.9%
COc1ccccc1-n1nnnc1SCC(=O)Nc1ccccc1,0.1%,-11.0%,11.1%,-23.5%,1.5%
COc1ccc(CCNc2ncnc3sc(C)cc23)cc1OC,-10.4%,-16.1%,5.22µM*,59.9%,-52.9%
CCn1c(CCCCc2n[nH]c(=S)n2CC)n[nH]c1=S,120.4%,·,3.6%,17.7%,3.3%
Cc1ccc(C(c2nnnn2C2CCCCC2)N2CCc3ccccc32)cc1 (stereo not given),-1.1%[11.6 µM],-1.3%,11.7µM*,?,-2.6%
COc1cc(-c2nc3sccn3c2Nc2cccc(C)c2)ccc1O,·,-1.8%,·,·,·
